# Reference: PubChem BioAssay (EPA / NIEHS)
# “And” between values parts separate entries of the source, which are not always exact repeats. Equal values may be shown once. A structure can be active in one record and inactive in another. The source made the active and inactive calls. Rule for the calls: active = hit-call score of the fitted dose curve at least 0.9, where 1 is the maximum; inactive = score below 0.9.
# Tests used:
# Conditions in all cases: mRNA level, 48 h; actives raise or lower the signal
# CYP4A11 (gene 1579) = test: LTEA_HepaRG_CYP4A11: Life Technologies and Expression Analysis (LTEA) Assay for CYP4A11 using HepaRG (AID 2283486)
# Summary of the method: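 Readout is CYP4A11 transcript level by qRT-PCR, normalized to three housekeeping genes and fitted bidirectionally against 0.5% DMSO. Human HepaRG cells were treated 48 h, in duplicate, with an 8-point half-log series topping at 100 uM.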
# [1] = read-out: Cytochrome P450 3A4 (Homo sapiens) (UniProt P08684); test: LTEA_HepaRG_CYP3A4: Life Technologies and Expression Analysis (LTEA) Assay for CYP3A4 using HepaRG (AID 2283487)
# Summary of the method: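 In a human hepatic line (HepaRG), duplicate wells were treated 48 h with up to 100 uM chemical in half-log dilutions. Endpoint: CYP3A4 mRNA induction or loss relative to 0.5% DMSO vehicle, by qRT-PCR.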
# [2] = read-out: Early growth response protein 1 (EGR1) transcription factor, EGR1 (gene 1958); test: LTEA_HepaRG_EGR1: Life Technologies and Expression Analysis (LTEA) Assay for Early growth response protein 1 (EGR1) transcription factor using HepaRG (AID 2283490)
# Summary of the method: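 HepaRG, 48 h exposure, 8-pt half-log series from 100 uM, 0.5% DMSO vehicle; EGR1 transcript by TaqMan qRT-PCR (Fluidigm array), housekeeping-normalized; bidirectional fit relative to DMSO baseline.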
# [3] = read-out: Ezrin (EZR), EZR (gene 7430); test: LTEA_HepaRG_EZR: Life Technologies and Expression Analysis (LTEA) Assay for Ezrin (EZR) using HepaRG (AID 2283491)
# Summary of the method: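 Gain or loss of EZR mRNA is scored relative to 0.5% DMSO in human HepaRG cultures treated 48 h with test chemicals in duplicate, eight half-log concentrations from 100 uM.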
# CYP3A5 (gene 1577) = test: LTEA_HepaRG_CYP3A5: Life Technologies and Expression Analysis (LTEA) Assay for CYP3A5 using HepaRG (AID 2283493)
# Summary of the method: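 Readout was CYP3A5 mRNA by qRT-PCR. HepaRG cultures were exposed for 48 h in serum-free induction medium to chemicals at up to 100 uM, and responses were fitted in both directions relative to DMSO vehicle.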
# [4] = read-out: Fatty Acid-Binding Protein 1 (FABP1), FABP1 (gene 2168); test: LTEA_HepaRG_FABP1: Life Technologies and Expression Analysis (LTEA) Assay for Fatty Acid-Binding Protein 1 (FABP1) using HepaRG (AID 2283494)
# Summary of the method: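 qRT-PCR readout of FABP1 transcript (normalized to three housekeeping genes) after 48 h chemical exposure of HepaRG cells; eight concentrations, half-log steps, max 100 uM, 0.5% DMSO vehicle; gain or loss fitted relative to DMSO baseline.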
# [5] = read-out: Glutathione S-Transferase (GSTA2), GSTA2 (gene 2939); test: LTEA_HepaRG_GSTA2: Life Technologies and Expression Analysis (LTEA) Assay for Glutathione S-Transferase (GSTA2) using HepaRG (AID 2283497)
# Summary of the method: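 qRT-PCR readout of GSTA2 transcript, normalized to three housekeeping genes, fitted bidirectionally against 0.5% DMSO baseline. Differentiated HepaRG cells received compound for 48 h at 8 concentrations (top 100 uM, half-log steps).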
# [6] = read-out: Glutamate-cysteine ligase catalytic (GCLC), GCLC (gene 2729); test: LTEA_HepaRG_GCLC: Life Technologies and Expression Analysis (LTEA) Assay for Glutamate-cysteine ligase catalytic (GCLC) using HepaRG (AID 2283498)
# Summary of the method: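 HepaRG, 48 h exposure, 8-pt half-log series from 100 uM, 0.5% DMSO vehicle; TaqMan qRT-PCR for GCLC mRNA, housekeeping-normalized; bidirectional curve fit vs DMSO baseline.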
# [7] = read-out: Glutamate-cysteine ligase regulatory (GCLM), GCLM (gene 2730); test: LTEA_HepaRG_GCLM: Life Technologies and Expression Analysis (LTEA) Assay for Glutamate-cysteine ligase regulatory (GCLM) using HepaRG (AID 2283500)
# Summary of the method: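 In this multiplexed HepaRG gene-expression assay, GCLM mRNA change after 48 h treatment (8 concentrations, max 100 uM) was scored against DMSO by bidirectional curve fitting.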
# [8] = read-out: Glutathione S-transferase M3 (GSTM3), GSTM3 (gene 2947); test: LTEA_HepaRG_GSTM3: Life Technologies and Expression Analysis (LTEA) Assay for Glutathione S-transferase M3 (GSTM3) using HepaRG (AID 2283501)
# Summary of the method: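 GSTM3 transcript levels came from Fluidigm TaqMan qRT-PCR normalized to three housekeeping genes, fitted in both directions against DMSO. HepaRG cultures received chemicals for 48 h in serum-free induction medium (0.5% DMSO), 8 half-log concentrations up to 100 uM, duplicate.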
# [9] = read-out: Heat shock 70 kDa protein 1 (HSPA1A), gene 3303; test: LTEA_HepaRG_HSPA1A: Life Technologies and Expression Analysis (LTEA) Assay for Heat shock 70 kDa protein 1 (HSPA1A) using HepaRG (AID 2283502)
# Summary of the method: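 An oxidative-stress marker readout: HepaRG cells treated 48 h in duplicate with an eight-point series (highest 100 uM) had HSPA1A mRNA quantified by TaqMan qRT-PCR. Activity was fitted in both directions using 0.5% DMSO as baseline.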
# [10] = read-out: Hypoxia-inducible factor 1-alpha (Homo sapiens) (UniProt Q16665); test: LTEA_HepaRG_HIF1A: Life Technologies and Expression Analysis (LTEA) Assay for Hypoxia-inducible factor 1 (HIF1A) Trancription factor using HepaRG (AID 2283503);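 note: HIF1A transcript by TaqMan qRT-PCR normalized to ACTB GAPDH and POLR2A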
# Summary of the method: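 Gain- or loss-of-signal HIF1A mRNA changes are fitted against a DMSO baseline. HepaRG cultures receive eight concentrations, highest 100 uM, for 48 h in serum-free induction medium with 0.5% DMSO.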
# [11] = read-out: 3-Hydroxy-3-Methylglutaryl-CoA Synthase 2 (HMGCS2), HMGCS2 (gene 3158); test: LTEA_HepaRG_HMGCS2: Life Technologies and Expression Analysis (LTEA) Assay for 3-Hydroxy-3-Methylglutaryl-CoA Synthase 2 (HMGCS2) using HepaRG (AID 2283504)
# Summary of the method: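 Readout is HMGCS2 transcript by qRT-PCR, housekeeping-normalised (ACTB/GAPDH/POLR2A) and fitted bidirectionally against 0.5% DMSO. Differentiated HepaRG cells received chemicals 48 h, duplicate wells, eight half-log concentrations topping at 100 uM.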
# [12] = read-out: Pro-epidermal growth factor (Homo sapiens) (UniProt P01133); test: LTEA_HepaRG_EGF: Life Technologies and Expression Analysis (LTEA) Assay for Epidermal growth factor (EGF) using HepaRG (AID 2283489)
# Summary of the method: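 EGF transcript measured by Fluidigm TaqMan qRT-PCR with three housekeeping genes for normalization, 48 h after dosing HepaRG cultures in duplicate (top 100 uM, half-log steps, 0.5% DMSO vehicle). Gain or loss relative to DMSO fitted.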
# [13] = read-out: Cytochrome P450 4A22 (Homo sapiens) (UniProt Q5TCH4); test: LTEA_HepaRG_CYP4A22: Life Technologies and Expression Analysis (LTEA) Assay for Cytochrome P450 4A22 (CYP4A22) using HepaRG (AID 2283495)
# Summary of the method: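 Gene expression measured by qRT-PCR against three housekeeping genes (ACTB, GAPDH, POLR2A), with gain or loss fitted relative to 0.5% DMSO vehicle. HepaRG cultures received 48 h chemical treatment, top concentration 100 uM, half-log steps, duplicate wells.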
# [14] = read-out: Cytochrome P450 7A1 (Homo sapiens) (UniProt P22680); test: LTEA_HepaRG_CYP7A1: Life Technologies and Expression Analysis (LTEA) Assay for Cytochrome P450 7A1 (CYP7A1) using HepaRG (AID 2283496)
# Summary of the method: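 Using 0.5% DMSO as vehicle and baseline, chemicals were tested in duplicate over an 8-point range from 100 uM on HepaRG cells for 48 h; qRT-PCR signals were normalised to ACTB, GAPDH and POLR2A.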
# [15] = read-out: growth arrest and DNA damage 45 (GADD45G), GADD45G (gene 10912); test: LTEA_HepaRG_GADD45G: Life Technologies and Expression Analysis (LTEA) Assay for growth arrest and DNA damage 45 (GADD45G) using HepaRG (AID 2283499)
# Summary of the method: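 GADD45G transcript level by qRT-PCR (housekeeping-normalized: ACTB, GAPDH, POLR2A) after 48 h chemical treatment of a single HepaRG lot in serum-free induction medium; eight-point half-log series up to 100 uM in 0.5% DMSO, duplicates, up- or down-regulation scored.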
# [16] = read-out: Cytochrome P450 3A7 (Homo sapiens) (UniProt P24462); test: LTEA_HepaRG_CYP3A7: Life Technologies and Expression Analysis (LTEA) Assay for CYP3A7 using HepaRG (AID 2283492)
# Summary of the method: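 CYP3A7 transcript measured by qRT-PCR (ACTB, GAPDH, POLR2A normalization) after 48 h chemical exposure of HepaRG cells in duplicate. Eight half-log concentrations, maximum 100 uM, 0.5% DMSO vehicle; bidirectional curve fitting against DMSO baseline.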
# Chain of Cytochrome P450 3A4 (Homo sapiens) (P08684 whole entry, looked up): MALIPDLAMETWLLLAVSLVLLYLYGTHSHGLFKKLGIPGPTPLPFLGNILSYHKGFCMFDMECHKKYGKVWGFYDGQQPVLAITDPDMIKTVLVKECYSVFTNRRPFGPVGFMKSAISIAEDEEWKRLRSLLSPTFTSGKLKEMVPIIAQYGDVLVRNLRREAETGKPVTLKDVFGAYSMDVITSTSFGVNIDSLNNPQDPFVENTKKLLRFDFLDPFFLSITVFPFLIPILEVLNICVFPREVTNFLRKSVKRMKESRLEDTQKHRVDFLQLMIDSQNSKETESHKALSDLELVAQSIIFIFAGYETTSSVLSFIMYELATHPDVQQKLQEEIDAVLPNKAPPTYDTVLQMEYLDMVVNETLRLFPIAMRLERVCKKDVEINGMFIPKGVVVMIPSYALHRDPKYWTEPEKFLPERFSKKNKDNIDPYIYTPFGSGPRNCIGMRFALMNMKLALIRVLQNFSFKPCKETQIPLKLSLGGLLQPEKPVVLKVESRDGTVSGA
# Chain of Hypoxia-inducible factor 1-alpha (Homo sapiens) (Q16665 whole entry, looked up): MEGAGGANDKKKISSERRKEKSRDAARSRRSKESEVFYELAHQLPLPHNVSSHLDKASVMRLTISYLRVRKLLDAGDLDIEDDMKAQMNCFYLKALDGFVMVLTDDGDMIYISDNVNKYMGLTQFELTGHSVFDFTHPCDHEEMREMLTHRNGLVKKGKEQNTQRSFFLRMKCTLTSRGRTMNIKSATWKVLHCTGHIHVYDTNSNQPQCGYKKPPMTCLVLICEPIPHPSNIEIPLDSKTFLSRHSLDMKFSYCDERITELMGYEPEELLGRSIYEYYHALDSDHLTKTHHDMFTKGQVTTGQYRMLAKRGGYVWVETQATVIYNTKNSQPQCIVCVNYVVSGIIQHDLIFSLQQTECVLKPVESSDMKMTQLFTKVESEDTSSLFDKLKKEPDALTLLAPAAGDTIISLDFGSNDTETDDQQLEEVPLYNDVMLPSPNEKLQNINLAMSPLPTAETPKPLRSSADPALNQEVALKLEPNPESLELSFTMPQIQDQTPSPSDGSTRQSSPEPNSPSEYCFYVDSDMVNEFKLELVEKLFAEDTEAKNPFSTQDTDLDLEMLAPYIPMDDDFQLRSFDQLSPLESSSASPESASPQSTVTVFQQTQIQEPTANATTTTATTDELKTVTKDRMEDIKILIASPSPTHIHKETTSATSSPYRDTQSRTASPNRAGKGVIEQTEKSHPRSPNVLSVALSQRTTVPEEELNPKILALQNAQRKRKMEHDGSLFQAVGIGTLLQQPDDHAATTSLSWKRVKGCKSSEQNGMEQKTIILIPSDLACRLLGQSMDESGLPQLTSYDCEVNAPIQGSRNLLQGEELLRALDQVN
# Chain of Cytochrome P450 3A7 (Homo sapiens) (P24462 whole entry, looked up): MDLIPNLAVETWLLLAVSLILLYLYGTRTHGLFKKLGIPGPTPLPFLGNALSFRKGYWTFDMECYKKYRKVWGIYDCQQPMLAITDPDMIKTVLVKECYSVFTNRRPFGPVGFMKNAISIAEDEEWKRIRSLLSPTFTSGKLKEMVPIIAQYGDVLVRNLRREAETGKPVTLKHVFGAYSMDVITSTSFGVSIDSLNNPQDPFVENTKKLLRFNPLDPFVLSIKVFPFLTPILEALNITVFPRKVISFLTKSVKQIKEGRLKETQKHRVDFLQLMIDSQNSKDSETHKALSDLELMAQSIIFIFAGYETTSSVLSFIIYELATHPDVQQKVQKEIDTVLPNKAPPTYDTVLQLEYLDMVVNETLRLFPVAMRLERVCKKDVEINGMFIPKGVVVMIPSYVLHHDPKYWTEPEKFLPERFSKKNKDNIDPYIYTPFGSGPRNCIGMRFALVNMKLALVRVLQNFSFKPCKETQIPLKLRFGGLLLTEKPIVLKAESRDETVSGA
smiles,measurement,setting,value
CCCN(CCC)c1c([N+](=O)[O-])cc(S(N)(=O)=O)cc1[N+](=O)[O-],AC50,CYP4A11 (gene 1579),93.5 µM (active) and 15.8 µM (active)
same,outcome,CYP4A11 (gene 1579),inactive
same,AC50,[1],8.79 µM (active) and 12.1 µM (active) and 90.8 µM (active)
same,AC50,[2],93.2 µM (active) and 83.6 µM (active) and 78.9 µM (active)
same,AC50,[3],95.9 µM (active) and 78 µM (active)
same,outcome,[3],inactive
same,AC50,CYP3A5 (gene 1577),93.8 µM (active) and 50 µM (active)
same,outcome,CYP3A5 (gene 1577),inactive
same,AC50,[4],93.5 µM (active) and 35.6 µM (active) and 34.9 µM (active)
same,AC50,[5],91 µM (active) and 68.4 µM (active) and 83.1 µM (active)
same,AC50,[6],70.9 µM (active) and 83.9 µM (active)
same,outcome,[6],inactive
same,AC50,[7],92 µM (active)
same,outcome,[7],inactive
same,outcome,[8],inactive
same,AC50,[9],70.7 µM (active) and 75.6 µM (active) and 50 µM (active)
same,AC50,[10],94.2 µM (active) and 84.5 µM (active)
same,outcome,[10],inactive
same,AC50,[11],54.1 µM (active) and 73.4 µM (active)
same,outcome,[11],inactive
O=C(O)c1nc(Cl)ccc1Cl,outcome,CYP4A11 (gene 1579),inactive
same,outcome,[1],inactive
same,outcome,[12],inactive
same,outcome,[2],inactive
same,outcome,[3],inactive
same,outcome,CYP3A5 (gene 1577),inactive
same,AC50,[4],33.4 µM (active)
same,outcome,[4],inactive
same,outcome,[13],inactive
same,outcome,[14],inactive
same,AC50,[5],50 µM (active)
same,outcome,[5],inactive
same,outcome,[6],inactive
same,outcome,[15],inactive
same,outcome,[7],inactive
same,outcome,[8],inactive
same,outcome,[9],inactive
same,outcome,[10],inactive
same,outcome,[11],inactive
CCNc1nc(Cl)nc(NC(C)C)n1,AC50,CYP4A11 (gene 1579),50 µM (active)
same,AC50,[1],15.7 µM (active)
same,outcome,[12],inactive
same,outcome,[2],inactive
same,outcome,[3],inactive
same,outcome,[16],inactive
same,outcome,CYP3A5 (gene 1577),inactive
same,outcome,[4],inactive
same,AC50,[13],50 µM (active)
same,outcome,[14],inactive
same,outcome,[5],inactive
same,outcome,[6],inactive
same,outcome,[7],inactive
same,outcome,[8],inactive
same,outcome,[9],inactive
same,outcome,[10],inactive
same,outcome,[11],inactive
